Most compounds without a hit are left out; they make up all but 0.98% or so of the library.
Keap1 Nrf2 FP = Keap1-Nrf2 protein-protein interaction inhibitors, primary screen, biochemical, fluorescence polarization, single point; Keap1 Kelch-Nrf2 peptide fluorescence polarization, 1536-well; inhibition, % at 9.4 µM; actives 0.15% (n = 340,000); AID 504523, 2011; in the data active means inhibition above about 12%; inconclusive means no clear call, values can overlap the other calls; inactive means below about 7.3%;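 further: human Keap1 Kelch domain with fluorescein labeled Nrf2 9mer peptide probe; higher means more block of Keap1 binding to Nrf2 peptide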
RTF Ca sens inh = cardiac RTF calcium sensitivity inhibitors, primary screen, biochemical, IANBD-TnC fluorescence, EC70 calcium; Troponin I, cardiac muscle (Homo sapiens) + Troponin T, cardiac muscle (Homo sapiens) + …; IANBD-labeled cardiac RTF, Ca2+ fluorescence; inhibition, % at 7.15 µM; actives 0.12% (n = 340,000); AID 493244, 2011;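 active means inhibition above the mean inhibition of all tested compounds plus 3 SD, cut at about 17% in these data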;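 further: assay run at fixed EC70 calcium of 1.6 mM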
LANA-H2A inh = blockers of LANA interaction with H2A/H2B – biochemical, FP readout, HTS, primary screen. AID 2629, 2010. inhibition, % (no concentration beside the values). actives 0.6% (n = 320,000). Protein LANA1 (Human herpesvirus 8 type P (isolate GK18)), Q9QR71. cell-free LANA-H2A/H2B peptide, fluorescence polarization; in the data active means inhibition mostly above about 10%, no sharp cut-off; inactive means mostly below about 6.7%
Target sequence (Q9QR71 whole entry, looked up): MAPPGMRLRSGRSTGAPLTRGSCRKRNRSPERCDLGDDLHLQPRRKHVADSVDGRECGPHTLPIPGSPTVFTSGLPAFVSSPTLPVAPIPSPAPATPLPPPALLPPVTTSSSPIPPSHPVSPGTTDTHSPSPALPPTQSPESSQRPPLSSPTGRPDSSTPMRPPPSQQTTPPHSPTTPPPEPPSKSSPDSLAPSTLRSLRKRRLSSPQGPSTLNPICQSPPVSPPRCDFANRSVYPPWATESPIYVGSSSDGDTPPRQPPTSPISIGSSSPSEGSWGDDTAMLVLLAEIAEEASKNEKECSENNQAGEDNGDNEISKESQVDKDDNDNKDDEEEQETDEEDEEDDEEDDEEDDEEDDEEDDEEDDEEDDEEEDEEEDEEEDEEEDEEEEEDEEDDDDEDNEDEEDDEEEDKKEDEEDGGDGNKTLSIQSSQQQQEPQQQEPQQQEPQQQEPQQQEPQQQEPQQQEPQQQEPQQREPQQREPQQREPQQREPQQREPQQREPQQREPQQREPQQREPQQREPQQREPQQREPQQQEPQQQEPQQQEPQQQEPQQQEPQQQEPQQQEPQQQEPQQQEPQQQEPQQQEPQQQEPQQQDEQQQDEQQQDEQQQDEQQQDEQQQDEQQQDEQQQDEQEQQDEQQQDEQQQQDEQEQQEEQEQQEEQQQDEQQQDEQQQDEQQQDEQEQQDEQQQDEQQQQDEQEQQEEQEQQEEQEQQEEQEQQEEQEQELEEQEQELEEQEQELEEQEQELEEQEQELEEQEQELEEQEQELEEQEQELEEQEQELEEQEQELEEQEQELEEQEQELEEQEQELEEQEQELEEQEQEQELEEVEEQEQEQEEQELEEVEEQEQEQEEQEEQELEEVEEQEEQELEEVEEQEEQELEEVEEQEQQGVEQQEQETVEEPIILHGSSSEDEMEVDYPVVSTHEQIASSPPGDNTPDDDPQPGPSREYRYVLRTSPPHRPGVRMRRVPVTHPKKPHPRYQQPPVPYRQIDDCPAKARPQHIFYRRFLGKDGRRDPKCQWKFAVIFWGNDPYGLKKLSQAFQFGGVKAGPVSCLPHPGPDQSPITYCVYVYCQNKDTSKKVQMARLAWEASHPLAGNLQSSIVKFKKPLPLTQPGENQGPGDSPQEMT
RTF Ca sens act = cardiac RTF calcium sensitivity activators, primary screen, biochemical, IANBD-TnC fluorescence, EC20 calcium; Troponin I, cardiac muscle (Homo sapiens) + Troponin T, cardiac muscle (Homo sapiens) + …; IANBD-labeled TnC RTF fluorescence at EC20 calcium; 0% EC20 calcium, 100% full calcium; activation, % at 7.2 µM; actives 0.24% (n = 340,000); AID 493008, 2010;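 active means activation above the mean over all tested compounds plus 3 SD, cut at about 30% in these data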;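 further: rise in fluorescence read as greater calcium sensitivity of cardiac thin filaments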
C-LANA FP = inhibitors of KSHV C-LANA binding to DNA, primary screen, biochemical, fluorescence polarization, FAM-LBS DNA, MBP-C-LANA, single point. Kaposi's sarcoma herpesvirus LANA C-terminal domain (residues 932-1162) DNA binding. actives 0.078% (n = 340,000). inhibition, % at 9 µM. AID 504423, 2011;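 active means highest replicate inhibition at or above 60% at 9 µM, even if other replicates fall short; inactive means all replicates below 60% inhibition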
Each line names hits and unclear results; the compound was inactive in the other large screens.

O=C1Nc2ccccc2/C1=C/c1cccnc1	none
O=C1/C(=C\c2c(NCCOCCO)nc3ccccn3c2=O)SC(=S)N1Cc1ccco1	RTF Ca sens act 40
O=c1[nH]c(-c2ccccc2)c(-c2ccccc2)o1	none
COc1ccc(-n2nc([N+](=O)[O-])c(=NCCC3=CCCCC3)n2O)cc1	none
COc1ccccc1CN(C)C(=O)C(NC(=O)Cc1cccc2ccccc12)C(C)C (configuration not stated)	none
CCOc1ccc(NC(=O)COc2ccc3c(c2)CCC3)cc1OC	none
Cc1ccc(CCN2CC(C(=O)NC3CCCCC3)CC2=O)cc1 (configuration not stated)	LANA-H2A inh 22
Cc1ccc(Nc2c(-c3ccco3)nc3nc(C)cc(C)n23)cc1	LANA-H2A inh 21.2
Cc1cc(CN2CCN(CC(=O)Nc3cc(C(F)(F)F)ccc3-n3cncn3)CC2)no1	none
Cc1ccc2c(c1)N(CC(=O)NCCCN1CC(C)CC(C)C1)C(=O)c1cccnc1O2 (configuration not stated)	none
O=C1S/C(=C\c2ccc(N3CCOCC3)o2)C(=O)N1Cc1c(F)cccc1Cl	RTF Ca sens act 100.1
CC(OC(=O)Cn1c(C(F)(F)F)nc2ccccc21)C(=O)N1CCCc2ccccc21 (configuration not stated)	LANA-H2A inh 26
C=CCn1c(C)cc(C)c(C#N)c1=O	none
C=CCn1c(C(CCCC)CC(O)COCC(C)C)n[nH]c1=S (configuration not stated)	none
CN1CCc2cccc3c2[C@@H]1Cc1ccc(O)c(O)c1-3	LANA-H2A inh active
O=C(O)CSCCC(=O)Nc1ccc(F)cc1	LANA-H2A inh 28
CC(=O)N1CCCc2ccc(NS(=O)(=O)c3ccccc3)cc21	none
C=CCC[C@H](Cc1ccc(F)cc1)C(=O)OC[C@H](Cc1c[nH]c2ccccc12)NC(=O)[C@H](CC=C)CC(=O)N(CCO)Cc1ccccc1	none
O=C(NCC1CCCO1)/C(=C\c1ccccc1F)NC(=O)c1ccccc1 (configuration not stated)	none
O=C(NC1CCN(C(=O)Nc2ccc(F)cc2)CC1)c1ccccc1F	none
CC(=O)Nc1ccc(S(=O)(=O)NCCC(=O)OCC(=O)N2CCN(C(=O)c3ccco3)CC2)cc1	none
CCN(CC)c1ccc(/C=C/C(=O)c2ccc(Br)cc2)cc1	RTF Ca sens act 476
Cc1ccc(/C=C/c2ccc(N(C)C)cc2)[n+](C)c1	RTF Ca sens act 39.0
O=C1C=C(c2ccc3ncccc3c2)C[C@@H](c2ccc(F)cc2)C1	none
C=CCN1C(=O)/C(=C2/Sc3ccc(OC)cc3N2C)SC1=Nc1ccccc1	none
Nc1ncnc2c1ncn2[C@@H]1O[C@H](CNS(=O)(=O)c2cc3ccccc3s2)[C@@H](O)[C@H]1O	none (no result: LANA-H2A inh)
COc1ccc(NC(=O)C2(S(=O)(=O)c3ccc(C)cc3)CC2)cc1OC	LANA-H2A inh 26
Cc1cc(SCC(=O)N2CCN(C(=O)c3ccco3)CC2)c(C)cc1Br	LANA-H2A inh 45
CN(C)c1ccc(/C=C2\SC(=O)N(CC(O)Cn3c4ccccc4c4ccccc43)C2=O)cc1 (configuration not stated)	RTF Ca sens act 55
Cc1ccccc1CN1CCN(CC(=O)NCc2ccccc2)CC1	LANA-H2A inh 21
Nc1ccn(C2OC(COP(=O)(O)O)C(O)C2O)c(=O)n1 (configuration not stated)	none (no result: LANA-H2A inh)
COC(=O)C(CCCN1C(=O)c2ccccc2C1=O)(NC(C)=O)c1nn[nH]n1 (configuration not stated)	LANA-H2A inh 19
CCOC(=O)CNc1ccc2c(c1)OCO2	Keap1 Nrf2 FP 22.1
N#C/C(=C/c1ccc(N2CCCCCC2)o1)c1ccc(Cl)cc1	RTF Ca sens act 36
CCn1cc(C(=O)OCC(=O)c2cc(C)n(-c3ccccc3)c2C)c(=O)c2ccc(C)nc21	none
CCOc1ccccc1NC(=O)Cn1c(=O)n(CCC(=O)NC2CCCC2)c(=O)c2ccccc21	LANA-H2A inh 31
CC(=O)c1c(C)nn(CC(=O)NC2CCCN(Cc3ccc(CC(C)C)cc3)C2)c1C (configuration not stated)	none
C=CCN1C=CC(=CC=C(C#N)C#N)C=C1	RTF Ca sens act 44
CCc1cccc(C)c1NC(=O)c1cc(C)oc1C	none
CCCC[C@@H]1C=C(C(=O)O)[C@H](c2ccc(Cl)cc2)N1S(=O)(=O)c1ccc(C)cc1	LANA-H2A inh 84
COc1ccc(NC(=O)CN2CCC(NC(=O)c3ccco3)CC2)c([N+](=O)[O-])c1	none
CC(Oc1ccc(Br)cc1)C(=O)Nc1cc(Cl)ccc1N1CCN(C)CC1 (configuration not stated)	none
CCN(CC)c1ccc(/C=C2/C(=O)c3ccc(C(=O)O)cc3C2=O)cc1	RTF Ca sens act 77.8
CC(CCC(C)C(C)(C)C)[C@@H]1CC[C@H]2C3C[C@H](OS(O)(=S)=S)[C@H]4C[C@H](OS(O)(=S)=S)[C@@H](OS(O)(=S)=S)C[C@]4(C)[C@H]3CC[C@]12C (some centres not stated) (tested in a mixture with another compound)	Keap1 Nrf2 FP 84, RTF Ca sens inh 56, C-LANA FP 123
COc1ccc(C2CC(=O)Oc3cc(O)ccc32)cc1 (configuration not stated)	none (no result: LANA-H2A inh)
COC(=O)c1ccc(C(=O)OC)c(NC(=O)COC(=O)C2CC2C)c1 (configuration not stated)	LANA-H2A inh 21
O=C(NCCCO)C(=O)Nc1cc2c3c(c1)CCC(=O)N3CCC2	LANA-H2A inh 19
Cn1[nH]c(-c2ccccc2)c(/C=N/O)c1=O	LANA-H2A inh 29 (no result: RTF Ca sens inh, RTF Ca sens act)
Cc1cc(-c2ccccc2C(=O)O)on1	none
COC(=O)Cn1c(C)c(/C=C/c2cc[n+](C)cc2)c2ccccc21	RTF Ca sens act 64.0
O=C(O)c1ccc(COc2ccc3c(c2)CCC3)cc1	none
CN1/C(=C\C=C2/SC(=S)NC2=O)C(C)(C)c2ccccc21	RTF Ca sens act 344
CN(C)c1ccc(/C=C2\CCC/C(=C\c3ccccc3)C2=O)cc1	RTF Ca sens act 84
O=C(NCc1ccccn1)c1ccc(OC2CCN(Cc3ccccc3)CC2)cc1	none
CCC(=O)N(Cc1cc(=O)[nH]c2ccccc12)c1ccc(C)cc1	none
NS(=O)(=O)c1cccc(NC(=O)COC(=O)CCCc2c[nH]c3ccccc23)c1	none
O=C(COc1ncnc2c1cnn2-c1ccccc1)Nc1ccc(S(=O)(=O)N2CCCCC2)cc1	none
CCN(CC)S(=O)(=O)c1ccc(N2CCCC2)c(NC(=O)CN2C(=O)NC3(CCCC3)C2=O)c1	none
COc1ccc(-c2cc(C(F)(F)F)nc(SCCC(=O)NCc3ccccc3)n2)cc1	LANA-H2A inh 32.1
CC(C)CCNC(=O)c1ccc(Cn2c(=S)[nH]c3ccccc3c2=O)cc1	none

Screens from PubChem BioAssay.
